In PubChem BioAssay (EPA / NIEHS) one finds outcome data, which are given here for 14 compounds.

Molecules are shown by their SMILES. Records with an inconclusive call do not appear. The source made the active and inactive calls. The calls were made as follows, unless noted: active = hit-call score of the fitted dose curve at least 0.9, where 1 is the maximum; inconclusive = response in the unintended direction; inactive = score below 0.9.

Sequence of THRB (gene 7068) (P10828 whole entry, looked up, the tested form may be a part): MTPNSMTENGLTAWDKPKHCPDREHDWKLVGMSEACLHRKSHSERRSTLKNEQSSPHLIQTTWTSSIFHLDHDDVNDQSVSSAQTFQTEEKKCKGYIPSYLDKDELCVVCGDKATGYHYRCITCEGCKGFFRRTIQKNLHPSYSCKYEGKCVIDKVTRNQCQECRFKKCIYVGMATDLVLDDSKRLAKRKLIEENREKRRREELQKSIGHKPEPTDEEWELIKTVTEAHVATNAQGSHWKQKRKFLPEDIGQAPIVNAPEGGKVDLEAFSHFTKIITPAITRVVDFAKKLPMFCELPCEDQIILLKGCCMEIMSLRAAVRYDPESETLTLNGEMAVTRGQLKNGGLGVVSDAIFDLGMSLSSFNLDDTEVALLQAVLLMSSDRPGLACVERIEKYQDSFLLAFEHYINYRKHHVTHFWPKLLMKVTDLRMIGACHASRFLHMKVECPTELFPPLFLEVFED
Sequence of THRA (gene 7067) (P10827 whole entry, looked up, the tested form may be a part): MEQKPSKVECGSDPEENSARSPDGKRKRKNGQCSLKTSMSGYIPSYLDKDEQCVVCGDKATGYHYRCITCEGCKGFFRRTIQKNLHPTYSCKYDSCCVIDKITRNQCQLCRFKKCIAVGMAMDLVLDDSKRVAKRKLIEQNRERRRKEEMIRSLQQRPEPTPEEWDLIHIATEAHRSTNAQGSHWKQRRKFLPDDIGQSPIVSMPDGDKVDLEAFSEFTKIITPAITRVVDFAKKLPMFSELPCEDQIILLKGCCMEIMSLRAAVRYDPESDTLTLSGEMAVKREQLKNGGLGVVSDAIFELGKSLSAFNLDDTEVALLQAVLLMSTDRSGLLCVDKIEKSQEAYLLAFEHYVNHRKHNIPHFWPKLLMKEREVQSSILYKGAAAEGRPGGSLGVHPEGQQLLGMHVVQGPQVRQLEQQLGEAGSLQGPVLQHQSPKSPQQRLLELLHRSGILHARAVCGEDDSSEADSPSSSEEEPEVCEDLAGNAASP

For one assay, the target named is Thyroid hormone receptor alpha (Rattus norvegicus) + Thyroid hormone receptor beta (Rattus norvegicus) (UniProt P18113+P63059). Kind of assay: TOX21_TR_LUC_GH3_Agonist_Followup: Tox21 GH3 Thyroid Hormone Receptor Agonism Luciferase Follow-Up Assay (AID 2283939). On the procedure: TOX21_TR_LUC_GH3_Agonist_Followup is a secondary assay for specificity for the TOX21_TR_LUC_GH3_Agonist assay. TOX21_TR_LUC_GH3_Agonist_Followup is a cell-based, single-readout assay that uses GH3, a rat pituitary gland cell line, with measurements taken at 28 hours after chemical dosing in a 1536-well plate.TOX21_TR_LUC_GH3_Agonist_Followup is one of one assay component(s) measured or calculated from the TOX21_TR_LUC_GH3_Agonist_Followup assay. It is designed to make measurements of luciferase induction, a form of inducible reporter, as detected with bioluminescence signals by […] technology.Data from the assay component TOX21_TR_LUC_GH3_Agonist_Followup was analyzed into 1 assay endpoint. This assay endpoint, TOX21_TR_LUC_GH3_Agonist_Followup, was analyzed in the positive analysis fitting direction relative to DMSO as the negative control and baseline of activity. Using a type of inducible reporter, gain-of-signal activity can be used to understand changes in the reporter gene as they relate to the gene THRA and THRB in the GH3 cell line using a luciferase reporter. Furthermore, this assay endpoint can be referred to as a primary readout, because the performed assay has only produced 1 assay endpoint. This assay endpoint is designated followup because it was a confirmatory screen following the primary qHTS assay.
Sequence of Thyroid hormone receptor alpha (Rattus norvegicus) + Thyroid hormone receptor beta (Rattus norvegicus) (P63059 whole entry, looked up): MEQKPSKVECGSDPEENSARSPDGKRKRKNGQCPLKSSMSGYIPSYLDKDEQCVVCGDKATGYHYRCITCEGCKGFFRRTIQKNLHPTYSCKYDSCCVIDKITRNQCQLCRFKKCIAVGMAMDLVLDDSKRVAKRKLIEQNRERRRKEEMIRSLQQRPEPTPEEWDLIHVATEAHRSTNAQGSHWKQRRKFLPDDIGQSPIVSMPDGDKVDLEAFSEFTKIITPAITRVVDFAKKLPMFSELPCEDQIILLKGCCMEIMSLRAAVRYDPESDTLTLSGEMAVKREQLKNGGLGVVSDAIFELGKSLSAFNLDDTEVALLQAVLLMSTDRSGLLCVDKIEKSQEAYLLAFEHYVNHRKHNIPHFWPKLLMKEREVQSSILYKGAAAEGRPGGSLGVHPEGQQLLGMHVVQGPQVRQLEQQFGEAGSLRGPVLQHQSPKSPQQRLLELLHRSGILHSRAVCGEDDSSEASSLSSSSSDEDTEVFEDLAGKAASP
Sequence of Thyroid hormone receptor alpha (Rattus norvegicus) + Thyroid hormone receptor beta (Rattus norvegicus) (P18113 whole entry, looked up): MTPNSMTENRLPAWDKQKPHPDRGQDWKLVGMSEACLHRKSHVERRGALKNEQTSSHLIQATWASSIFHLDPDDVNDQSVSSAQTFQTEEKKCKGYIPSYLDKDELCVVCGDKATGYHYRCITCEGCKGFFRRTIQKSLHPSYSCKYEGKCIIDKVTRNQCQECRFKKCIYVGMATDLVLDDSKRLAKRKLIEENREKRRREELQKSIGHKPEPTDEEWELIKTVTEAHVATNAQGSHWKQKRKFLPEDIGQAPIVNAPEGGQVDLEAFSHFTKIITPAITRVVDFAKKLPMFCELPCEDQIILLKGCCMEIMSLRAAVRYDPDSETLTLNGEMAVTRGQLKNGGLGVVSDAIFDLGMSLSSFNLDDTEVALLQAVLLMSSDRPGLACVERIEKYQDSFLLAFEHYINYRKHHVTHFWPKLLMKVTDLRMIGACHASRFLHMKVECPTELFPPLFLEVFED
Cell Media Required: Growth (90% DMEM/F-12, 10% Fetal Bovine Calf Serum, 100U/ml Penicillin, 100 ug/ml Streptomycin), Assay (10ng/mL sodium selenite, 10 ug/mL humanapo-transferrin, 10 uM ethanolamine, 10 ug/mL insulin, 500 ug/mL bovine serum albumin (BSA))Assay Protocol: Cells were seeded at 1,500/well in 5 uL (agonist mode) and 4 uL (antagonist mode) of the assay medium in 1,536-well white/solid plates (Greiner Bio-One North America) using a Multi drop Combi (Thermo Fisher Scientific) dispenser. Chemical samples were serially diluted in DMSO, yielding 15 concentrations for testing. […]
Regarding `c1csc(-c2ccc(-c3cccs3)s2)c1`, the result was inactive.

On to `CC1(C)COP(Oc2ccccc2)OC1`, for which the outcome was inactive. Same read-out and setting: the value for `O=C(Cl)OCCOCCOC(=O)Cl` was “inactive”.

Test system in a further assay: not listed separately
Briefly: TOX21_PR_LUC_Followup_Antagonist_viability: Viability Assessment in the Tox21 HEK293 Progesterone Receptor (PR) Antagonism Luciferase Follow-Up Assay (AID 2283940). From the text:
TOX21_PR_LUC_Followup is a secondary assay for specificity for the TOX21_PR_BLA_Agonist assay. To differentiate true PR agonists from cytotoxic substances, this follow up assay is multiplexed with a cell viability assay.TOX21_PR_LUC_Followup_Antagonist_viability is an assay readout measuring cellular ATP content and detected with CellTiter-Glo Luciferase-coupled ATP quantitation.TOX21_PR_LUC_Followup_Antagonist_viability used a type of viability reporter where loss-of-signal activity can be used to understand changes in the cell viability. Furthermore, this assay endpoint can be referred to as a secondary readout, because this assay has produced multiple assay endpoints where this one serves a viability function. To generalize the intended target to other relatable targets, this assay endpoint is annotated to the cell cycle intended target family, where the subfamily is cytotoxicity.
Quality Control Precautions: Maintain cells below 85-90% confluence in culture medium. For assay purpose, the cells should be cultured in assay medium with 10% charcoal stripped FBS for 5 days with alternate day medium changed to fresh medium. Especially while in assay culture, the cells should not reach more than 85% confluence as they would become harder to detach if they reach over confluence.Assay Protocol: HEK293-PR-A-luc cells were dispensed at 3,000 cells/5 uL/well of culture medium into white wall/solid-bottom 1536-well plates using a Multidrop Combi (ThermoFisher Scientific, Waltham, MA) dispenser. After the assay plates were incubated at 37C and […] for 5 h, 23 nL of compounds dissolved in DMSO, positive controls or DMSO only was transferred to the assay plate by a Pintool station (Kalypsys, San Diego, CA). The plates were incubated at 37C and […] for 16 h. Then 4 uL of ONE-Glo reagent (Promega, Madison, WI) was added to each plate using a BioRAPTR Flying Reagent Dispenser (FRD) workstation (Beckman Coulter, Indianapolis, IN, USA) and luminescence was quantified on a ViewLux (PerkinElmer, Shelton, CT) plate reader after 30 min incubation at room temperature.
`O=[N+]([O-])c1ccc(Nc2ccccc2)cc1`: the compound was called inactive. Still for that read-out and setting: the value for `OC(c1ccc(Cl)cc1)(c1ccc(Cl)cc1)c1cccnc1` was “inactive”. As to `Nc1ccc(-c2ccccc2)cc1`, the compound was classed as inactive.

As to `CCOP(=S)(OCC)Oc1ccc(Cl)cc1Cl`, the result was inactive. Still for that read-out and setting: the value for `Cc1ccccc1OP(=O)(Oc1ccccc1C)Oc1ccccc1C` was “inactive”; that for `CC(C)(C1CCC(O)CC1)C1CCC(O)CC1` (configuration not stated) was “inactive”; that for `CC(C)CC(C)(c1ccc(O)cc1)c1ccc(O)cc1` was “inactive”.

Test system in a further assay: not listed separately
Kind of assay: TOX21_PR_LUC_Followup_Agonist_viability: Viability Assessment in the Tox21 HEK293 Progesterone Receptor (PR) Agonism Luciferase Follow-Up Assay (AID 2283941).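 Also: loss of signal means cytotoxicity so actives lower viability.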 The procedure, abridged:
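Cells were kept 5 days in charcoal-stripped serum medium before plating HEK293-PR-A-luc at 3,000 cells/well. After 5 h they received DMSO-dissolved compound and incubated 16 h at 37C. Viability was taken from CellTiter-Glo ATP luminescence.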
As to `O=[N+]([O-])c1ccc(Nc2ccccc2)cc1`, the result was inactive. As to `OC(c1ccc(Cl)cc1)(c1ccc(Cl)cc1)c1cccnc1`, the compound was called inactive. The same measure, in the same setting: under `O=S(=O)(Oc1ccc(Cl)cc1)c1ccc(Cl)cc1` stands “inactive”; under `Nc1ccc(-c2ccccc2)cc1`, “inactive”; under `CCOP(=S)(OCC)Oc1ccc(Cl)cc1Cl`, “inactive”. As to `Cc1ccccc1OP(=O)(Oc1ccccc1C)Oc1ccccc1C`, the compound was classed as inactive. On to `CC(C)(C1CCC(O)CC1)C1CCC(O)CC1` (configuration not stated), for which the compound was classed as inactive. As for `CC(C)CC(C)(c1ccc(O)cc1)c1ccc(O)cc1`, the compound was classed as inactive.

The next assay concerns the target THRA (gene 7067) (UniProt P10827). Briefly: TOX21_TRA_COA_Agonist_Followup_ratio: Tox21 Thyroid Hormone Receptor alpha Agonism through Coactivator Recruitment Follow-Up Assay, Ratio (AID 2283948; active = hit-call score of the fitted dose curve at least 0.9, where 1 is the maximum; inactive = score below 0.9). In short, it runs like this:
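Follow-up specificity assay in which TRα ligand-binding domain, expressed as a GST fusion, recruits a fluorescein-labelled SRC-2 peptide. Energy transfer from a terbium anti-GST antibody gives the acceptor/donor ratio, fitted upward relative to DMSO.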
As for `c1csc(-c2ccc(-c3cccs3)s2)c1`, the outcome was inactive. On to `CC1(C)COP(Oc2ccccc2)OC1`, for which the result was inactive. `O=C(Cl)OCCOCCOC(=O)Cl`: the outcome was inactive.

As to `CN(C)c1ccc(N=O)cc1`, the result was inactive. On to `C=CC(=O)[O][Sn]([CH2]CCC)([CH2]CCC)[CH2]CCC`, for which the result was inactive.

On to `CCC[CH2][Sn]([CH2]CCC)([CH2]CCC)[CH2]CCC`, for which the outcome was inactive.

Another assay addresses THRB (gene 7068) (UniProt P10828). Briefly: TOX21_TRB_BLA_Agonist_Followup_ratio: Tox21 Thyroid Hormone Receptor beta Agonism Beta-lactamase (BLA) Follow-Up Assay, Ratio (AID 2283954). The procedure, abridged:
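Human TRβ LBD–GAL4 DBD fusion in GeneBLAzer UAS-bla HEK293T cells; 11 concentrations in triplicate, 18 h at 37°C/5% CO2, T3 as agonist control. CCF4-AM substrate 2 h at room temperature; 460:530 nm ratio fitted for gain of signal versus DMSO.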
Consider `c1csc(-c2ccc(-c3cccs3)s2)c1`, for which the outcome was inactive. `O=C(Cl)OCCOCCOC(=O)Cl`: the outcome was inactive. As to `C=CC(=O)[O][Sn]([CH2]CCC)([CH2]CCC)[CH2]CCC`, the result was inactive.
